Here are results for nine compounds from PubChem BioAssay (EPA / NIEHS).

SMILES strings stand for the structures. Inconclusive results are not listed. Activity calls are given as the source filed them. The calls were made as follows, unless noted: active = hit-call score of the fitted dose curve at least 0.9, where 1 is the maximum; inconclusive = response in the unintended direction; inactive = score below 0.9.

Read-out in experiment [1]: sulfotransferase (SULT2A), SULT2A1 (gene 6822)
In words: CLD_SULT2A_6hr: CellzDirect (CLD) Gene Expression Assay for sulfotransferase (SULT2A) at 6 hours (AID 2283669).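 Also: hits raise transcript level above the DMSO vehicle baseline.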 In outline:
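Primary human hepatocytes from two donor preparations were dosed daily with chemicals or 0.2% DMSO and harvested at 6 h. Transcript induction read by qNPA chemiluminescence, fitted for gain of signal relative to DMSO; morphology-based cytotoxicity annotated.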

Experiment [2] can be described thus: CLD_ACTIN_24hr: CellzDirect (CLD) Gene Expression Assay for Baseline Control (Actin) at 24 hours (AID 2283670). In outline:
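Primary human hepatocytes dosed over multiple concentrations with 0.2% DMSO vehicle; actin mRNA measured at 24 h by qNPA chemiluminescence. Background control endpoint, fitted as gain of signal versus DMSO.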

Read-out in experiment [3]: Cytochrome P450 (CYP24A1_1), CYP24A1 (gene 1591)
In words: LTEA_HepaRG_CYP24A1_1: Life Technologies and Expression Analysis (LTEA) Assay for Cytochrome P450 (CYP24A1_1) using HepaRG (AID 2283671; active = hit-call score of the fitted dose curve at least 0.9, where 1 is the maximum; inactive = score below 0.9). To be noted: mRNA level, 48 h; actives raise or lower the signal. Put shortly: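 HepaRG, 48 h exposure, 8-pt half-log series from 100 uM in 0.5% DMSO, duplicates. Readout: TaqMan qRT-PCR of CYP24A1 mRNA, housekeeping-normalized (ACTB/GAPDH/POLR2A). Bidirectional curve fit vs DMSO baseline.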

Read-out in experiment [4]: glucuronosyltransferase (UGT1A1), UGT1A1 (gene 54658)
Nature of the experiment: CLD_UGT1A1_6hr: CellzDirect (CLD) Gene Expression Assay for glucuronosyltransferase (UGT1A1) at 6 hours (AID 2283672). In outline: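 Primary human hepatocytes from two donor preparations, dosed with fresh solutions in 0.2% DMSO, harvested at 6 h. UGT1A1 mRNA measured by qNPA chemiluminescence; induction fitted upward versus DMSO.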

Read-out in experiment [5]: Cytochrome P450 2B6 (Homo sapiens) (UniProt P20813)
In words: CLD_CYP2B6_6hr: CellzDirect (CLD) Gene Expression Assay for xenobiotic metabolism (CYP2B6) at 6 hours (AID 2283677).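 Also: actives raise CYP2B6 transcript above DMSO baseline so AC50 marks an inducer.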 In outline:
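Primary human hepatocytes dosed with chemicals at multiple concentrations, vehicle 0.2% DMSO; CYP2B6 mRNA induction measured 6 h after dosing by quantitative nuclease protection assay with chemiluminescence, gain of signal fitted relative to DMSO.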

Experiment [6] is described as follows: CCTE_Padilla_ZF_144hpf_TERATOSCORE: (Legacy) CCTE's 144 Hour Post-fertilization zebrafish Assay Teratoscore, Padilla Lab (AID 2283679; active = hit-call score of the fitted dose curve at least 0.9, where 1 is the maximum; inactive = score below 0.9;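 as to AC50: zebrafish embryos with chorions exposed by immersion from 6-8 hpf to 5 dpf with daily renewal; teratogenicity score from eye scoring of death hatching and malformations at 144 hpf; higher score means more developmental defects relative to DMSO baseline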). Put shortly:
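Larvae scored by eye at 144 hpf for death, hatching and malformations after a day in clean Hanks'. Before that, daily-renewed exposure at 80 uM (0.4% DMSO, 26C) from roughly 6-8 hpf through 5 dpf, 4 embryos per chemical.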

Read-out in experiment [7]: Cytochrome P450 3A4 (Homo sapiens) (UniProt P08684)
Nature of the experiment: CLD_CYP3A4_6hr: CellzDirect (CLD) Gene Expression Assay for xenobiotic metabolism (CYP3A4) at 6 hours (AID 2283680). In outline:
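Primary human hepatocytes (two donor preparations) dosed; CYP3A4 mRNA harvested at 6 h and quantified by qNPA chemiluminescence. Gain of signal fitted against 0.2% DMSO vehicle; cytotoxicity flagged by phase-contrast morphology.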

Read-out in experiment [8]: xenobiotic metabolism (CYP1A2), CYP1A2 (gene 1544)
In words: CLD_CYP1A2_24hr: CellzDirect (CLD) Gene Expression Assay for xenobiotic metabolism (CYP1A2) at 24 hours (AID 2283683). Put shortly: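 Primary human hepatocytes from two donor preparations dosed daily with multiple concentrations of chemical, 0.2% DMSO vehicle. CYP1A2 mRNA at 24 h quantified by qNPA chemiluminescence; gain of signal analyzed relative to DMSO. Cytotoxicity flagged by phase-contrast morphology.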

Read-out in experiment [9]: Cytochrome P450 2C19 (Homo sapiens) (UniProt P33261)
Nature of the experiment: CLD_CYP2C19_24hr: CellzDirect (CLD) Gene Expression Assay for xenobiotic metabolism (CYP2C19) at 24 hours (AID 2283687).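 Also: activity means mRNA induction above DMSO vehicle baseline.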 In outline:
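Primary human hepatocytes (two donor preparations) dosed daily with fresh test chemical in 0.2% DMSO vehicle; CYP2C19 mRNA induction measured at 24 h by quantitative nuclease protection assay with chemiluminescence, fitted for gain of signal versus DMSO.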

Read-out in experiment [10]: xenobiotic metabolism (CYP1A1), CYP1A1 (gene 1543)
In words: CLD_CYP1A1_24hr: CellzDirect (CLD) Gene Expression Assay for xenobiotic metabolism (CYP1A1) at 24 hours (AID 2283673). Put shortly: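 Primary human hepatocytes dosed daily with fresh solutions in 0.2% DMSO vehicle. mRNA measured at 24 h by quantitative nuclease protection assay with chemiluminescence; gain-of-signal fit versus DMSO, with morphology-based cytotoxicity flags.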

Read-out in experiment [11]: ABC Transporter (ABCB11), ABCB11 (gene 8647)
Nature of the experiment: CLD_ABCB11_24hr: CellzDirect (CLD) Gene Expression Assay for ABC Transporter (ABCB11) at 24 hours (AID 2283674; active = hit-call score of the fitted dose curve at least 0.9, where 1 is the maximum; inactive = score below 0.9). Put shortly:
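Primary human hepatocytes were dosed daily for two days, with 0.2% DMSO vehicle. ABCB11 mRNA induction was measured at 24 hours by quantitative nuclease protection assay with chemiluminescence. Gain of signal was fitted relative to DMSO.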

Read-out in experiment [12]: ABC Transporter (ABCB11), ABCB11 (gene 8647)
Nature of the experiment: CLD_ABCB11_6hr: CellzDirect (CLD) Gene Expression Assay for ABC Transporter (ABCB11) at 6 hours (AID 2283675).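 Also: hits raise ABCB11 mRNA level so AC50 marks induction.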 Put shortly: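 Human primary hepatocytes (two donor preparations) given fresh chemical daily at multiple concentrations, vehicle 0.2% DMSO. ABCB11 mRNA induction measured 6 h after dosing by qNPA chemiluminescence versus DMSO; cytotoxicity annotated from morphology.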

Experiment [13] is described as follows: CLD_ACTIN_6hr: CellzDirect (CLD) Gene Expression Assay for Baseline Control (Actin) at 6 hours (AID 2283676).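 Also: active means increased actin mRNA relative to DMSO vehicle.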 Put shortly:
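Primary human hepatocytes dosed with fresh chemical solutions (vehicle 0.2% DMSO), harvested at 6 h. Actin mRNA quantified by quantitative nuclease protection assay with chemiluminescent read-out, as background control relative to DMSO.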

Read-out in experiment [14]: Glyceraldehyde-3-phosphate dehydrogenase (Homo sapiens) (UniProt P04406)
Nature of the experiment: CLD_GAPDH_6hr: CellzDirect (CLD) Gene Expression Assay for Baseline Control (Glyceraldehyde 3-phosphate dehydrogenase) at 6 hours (AID 2283681).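 Also: active means increased signal relative to DMSO vehicle.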 In outline:
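Primary human hepatocytes from two donor preparations, dosed at multiple concentrations with 0.2% DMSO vehicle; GAPDH mRNA measured 6 h after dosing by chemiluminescent quantitative nuclease protection assay (qNPA) on denatured lysates. Serves as background control; cytotoxicity annotated by morphology.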

Read-out in experiment [15]: ABC Transporter (ABCB1), ABCB1 (gene 5243)
In words: CLD_ABCB1_24hr: CellzDirect (CLD) Gene Expression Assay for ABC Transporter (ABCB1) at 24 hours (AID 2283684). In outline:
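Primary human hepatocytes, two donor preparations, dosed daily with fresh solutions; vehicle 0.2% DMSO; harvested at 24 h. ABCB1 mRNA measured by quantitative nuclease protection assay (chemiluminescence); morphology-based cytotoxicity annotated.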

Read-out in experiment [16]: Broad substrate specificity ATP-binding cassette transporter ABCG2 (Homo sapiens) (UniProt Q9UNQ0)
Nature of the experiment: CLD_ABCG2_24hr: CellzDirect (CLD) Gene Expression Assay for ABC Transporter (ABCG2) at 24 hours (AID 2283685). Put shortly: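 Primary human hepatocytes were dosed daily with ToxCast chemicals at multiple concentrations (vehicle 0.2% DMSO). ABCG2 mRNA was measured at 24 h by qNPA chemiluminescence; induction was scored as gain of signal versus DMSO.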

Read-out in experiment [17]: Cytochrome P450 2B6 (Homo sapiens) (UniProt P20813)
In words: CLD_CYP2B6_24hr: CellzDirect (CLD) Gene Expression Assay for xenobiotic metabolism (CYP2B6) at 24 hours (AID 2283686). Put shortly:
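Primary human hepatocytes dosed daily for two days with fresh solutions, harvested at 24 hours; mRNA induction quantified by qNPA chemiluminescence, gain of signal vs 0.2% DMSO vehicle. Cytotoxicity annotated from phase-contrast morphology.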

Read-out in experiment [18]: Cytochrome P450 3A4 (Homo sapiens) (UniProt P08684)
In words: CLD_CYP3A4_24hr: CellzDirect (CLD) Gene Expression Assay for xenobiotic metabolism (CYP3A4) at 24 hours (AID 2283689). In outline:
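Primary human hepatocytes from two donors dosed daily with fresh compound for two days, 0.2% DMSO vehicle. CYP3A4 mRNA at 24 hr by qNPA chemiluminescence; gain-of-signal fit versus DMSO, cytotoxicity flagged by morphology.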

Read-out in experiment [19]: Cytochrome P450 2C19 (Homo sapiens) (UniProt P33261)
Nature of the experiment: CLD_CYP2C19_6hr: CellzDirect (CLD) Gene Expression Assay for xenobiotic metabolism (CYP2C19) at 6 hours (AID 2283678). Put shortly:
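Primary human hepatocytes from two donor preparations were dosed daily, with 0.2% DMSO as vehicle, and harvested 6 h after dosing. CYP2C19 mRNA induction was measured by qNPA chemiluminescence and fitted as gain of signal against DMSO.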

Cytochrome P450 2C19 (Homo sapiens), sequence (P33261 whole entry, looked up): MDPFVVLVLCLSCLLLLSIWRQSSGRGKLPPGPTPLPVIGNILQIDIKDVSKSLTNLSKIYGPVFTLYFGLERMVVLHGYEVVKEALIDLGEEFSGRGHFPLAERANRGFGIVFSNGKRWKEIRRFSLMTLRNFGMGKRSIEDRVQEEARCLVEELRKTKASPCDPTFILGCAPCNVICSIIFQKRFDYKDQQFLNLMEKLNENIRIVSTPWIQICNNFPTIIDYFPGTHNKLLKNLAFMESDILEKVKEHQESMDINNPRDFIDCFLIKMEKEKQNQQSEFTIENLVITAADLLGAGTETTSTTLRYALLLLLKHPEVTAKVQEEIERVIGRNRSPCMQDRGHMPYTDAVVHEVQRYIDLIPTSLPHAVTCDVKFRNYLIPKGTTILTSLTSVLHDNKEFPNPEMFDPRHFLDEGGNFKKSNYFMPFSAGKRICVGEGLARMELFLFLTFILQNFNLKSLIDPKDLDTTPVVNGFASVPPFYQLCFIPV
Glyceraldehyde-3-phosphate dehydrogenase (Homo sapiens), sequence (P04406 whole entry, looked up): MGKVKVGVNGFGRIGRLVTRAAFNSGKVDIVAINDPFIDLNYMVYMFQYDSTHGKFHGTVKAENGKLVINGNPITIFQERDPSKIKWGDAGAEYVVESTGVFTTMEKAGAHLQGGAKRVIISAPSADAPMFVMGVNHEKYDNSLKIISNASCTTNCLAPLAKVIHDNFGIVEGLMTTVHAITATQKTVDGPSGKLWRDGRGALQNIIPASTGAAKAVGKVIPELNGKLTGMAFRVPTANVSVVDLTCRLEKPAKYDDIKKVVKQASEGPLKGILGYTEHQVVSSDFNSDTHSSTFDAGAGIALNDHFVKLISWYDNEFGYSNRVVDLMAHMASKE
Cytochrome P450 3A4 (Homo sapiens), sequence (P08684 whole entry, looked up): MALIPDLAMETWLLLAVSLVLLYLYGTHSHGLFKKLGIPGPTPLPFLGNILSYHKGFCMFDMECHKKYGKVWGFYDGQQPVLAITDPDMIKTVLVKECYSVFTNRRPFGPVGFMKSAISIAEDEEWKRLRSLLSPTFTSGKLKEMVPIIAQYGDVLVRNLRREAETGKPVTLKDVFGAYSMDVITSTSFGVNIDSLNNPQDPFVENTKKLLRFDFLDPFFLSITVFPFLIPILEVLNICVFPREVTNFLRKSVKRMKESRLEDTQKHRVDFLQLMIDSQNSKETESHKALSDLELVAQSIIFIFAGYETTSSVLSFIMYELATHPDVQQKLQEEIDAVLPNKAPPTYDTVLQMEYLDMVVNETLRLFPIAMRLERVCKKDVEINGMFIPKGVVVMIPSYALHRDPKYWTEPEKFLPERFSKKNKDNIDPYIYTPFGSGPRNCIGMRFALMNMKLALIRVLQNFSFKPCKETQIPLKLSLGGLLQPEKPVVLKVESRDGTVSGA
Broad substrate specificity ATP-binding cassette transporter ABCG2 (Homo sapiens), sequence (Q9UNQ0 whole entry, looked up): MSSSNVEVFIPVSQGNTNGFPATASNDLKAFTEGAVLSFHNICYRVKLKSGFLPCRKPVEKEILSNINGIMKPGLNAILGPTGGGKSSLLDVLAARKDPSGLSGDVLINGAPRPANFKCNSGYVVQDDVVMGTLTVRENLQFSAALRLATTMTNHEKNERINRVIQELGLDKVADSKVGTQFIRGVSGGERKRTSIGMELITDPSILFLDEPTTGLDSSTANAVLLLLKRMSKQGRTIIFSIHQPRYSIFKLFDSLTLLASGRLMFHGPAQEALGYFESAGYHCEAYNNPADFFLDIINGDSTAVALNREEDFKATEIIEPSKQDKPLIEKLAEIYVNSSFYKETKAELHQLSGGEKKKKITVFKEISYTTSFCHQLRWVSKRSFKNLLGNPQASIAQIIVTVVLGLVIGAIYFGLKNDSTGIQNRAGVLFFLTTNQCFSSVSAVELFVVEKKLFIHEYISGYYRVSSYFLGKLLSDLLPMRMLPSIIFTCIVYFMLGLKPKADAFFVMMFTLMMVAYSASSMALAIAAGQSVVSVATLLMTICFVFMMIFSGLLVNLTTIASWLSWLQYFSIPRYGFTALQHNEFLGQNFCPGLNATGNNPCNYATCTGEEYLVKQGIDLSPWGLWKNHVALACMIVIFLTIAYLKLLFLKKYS

In the case of `CNC(=O)Oc1cccc2c1OC(C)(C)O2`, the call in experiment [1], in experiment [2], in experiment [3], in [4], in experiment [7] and in [9] was inactive. The results for the AC50 in [5], in [6] and in experiment [8] were 2.74 µM (active), 50.1 µM (active) and 20 µM (active), respectively.
On to `CCOP(=S)(Oc1cnc(C(C)(C)C)nc1)OC(C)C` (stereo not given), for which the AC50 in experiment [1] was 10.8 µM (active); in [10] it was 7.48 µM (active); in experiment [12], 27.4 µM (active); in experiment [5] it was 0.47 µM (active); in [6], 16.8 µM (active); in experiment [17], 2.05 µM (active). Besides, in experiment [18], the AC50 was 0.464 µM (active). Moreover, the compound was classed as inactive in experiment [3], in experiment [11], in [13], in [14], in experiment [15] and in experiment [16]. Further, the result in experiment [9] was inactive.
For `CC(C1CC1)C(O)(Cn1cncn1)c1ccc(Cl)cc1` (stereo not given), the outcome in [1], in experiment [4], in experiment [12], in experiment [19], in experiment [14] and in [9] was inactive. The AC50 in [5] was 1.28 µM (active); in experiment [6] it was 57.6 µM (active); in experiment [17], 4.02 µM (active); in [18] it was 3.78 µM (active).
For `O=C(O)c1cc(Oc2ccc(C(F)(F)F)cc2Cl)ccc1[N+](=O)[O-]`, the AC50 in [1] is 0.00442 µM (active). The compound was classed as inactive in experiment [4], in [11], in experiment [12], in experiment [13], in experiment [5] and in experiment [19]. Also, the outcome in experiment [6] and in experiment [9] was inactive.
On to `CCOP(=S)(OCC)Oc1ccc([N+](=O)[O-])cc1`, for which the compound was called inactive in experiment [1]. Further, the AC50 in [10] was 5.99 µM (active); in experiment [5], 2.58 µM (active); in [6], 6.3 µM (active); in [8], 4.89 µM (active); in [17], 0.828 µM (active); in experiment [18], 5.25 µM (active).
Take `CN1COCN(Cc2cnc(Cl)s2)C1=N[N+](=O)[O-]`: the call in experiment [2], in [12], in experiment [13], in experiment [19], in [6] and in experiment [9] was inactive.
Turning to `CCOP(=S)(OCC)Oc1ccc2c(C)c(Cl)c(=O)oc2c1`, the outcome in experiment [2], in experiment [3], in [11], in experiment [12], in [15] and in [9] was inactive. In addition, the AC50 in [5] is 1.44 µM (active); in experiment [6], 27.3 µM (active); in experiment [17] it was 1.28 µM (active).
As to `COP(=O)(OC)OC(Br)C(Cl)(Cl)Br` (stereo not given), the compound was classed as inactive in experiment [2], in [4], in experiment [12], in [5], in [19] and in [14]. For the same compound, the compound was called inactive in experiment [9]. Also, the AC50 in experiment [6] is 16.7 µM (active).
`CCc1cnc(C2=NC(C)(C(C)C)C(=O)N2)c(C(=O)O)c1` (stereo not given): the call in experiment [2], in experiment [4], in experiment [12], in [13], in experiment [19] and in experiment [6] was inactive. For the same compound, the outcome in experiment [7], in [14], in experiment [8], in experiment [15], in [17] and in experiment [9] was inactive. Also, the compound was classed as inactive in experiment [18].

For orientation: AC50 means the concentration at which the activity in the assay is half-maximal.
